# Measurements published in PubChem BioAssay (EPA / NIEHS).
# Activity calls are given as the source filed them. How the source made its calls: active means hit-call score of the fitted dose curve at least 0.9, where 1 is the maximum; inactive means score below 0.9.
# Read-out: Glutamate-cysteine ligase regulatory (GCLM), GCLM (gene 2730)
# Experiment: LTEA_HepaRG_GCLM: Life Technologies and Expression Analysis (LTEA) Assay for Glutamate-cysteine ligase regulatory (GCLM) using HepaRG (AID 2283500)
# Settings: mRNA level, 48 h; actives raise or lower the signal
# Method in brief: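 Differentiated human HepaRG cells exposed 48 h in serum-free induction medium to 8-point half-log concentrations (top 100 uM, 0.5% DMSO), in duplicate. GCLM mRNA quantified by qRT-PCR, normalized to ACTB, GAPDH, POLR2A; bidirectional fitting versus DMSO.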
SMILES,outcome,AC50
CCOc1cc(C(C)(C)C)ccc1C1COC(c2c(F)cccc2F)=N1 (stereo not given),inactive,–
COC(=O)N(C(=O)N1CO[C@@]2(C(=O)OC)Cc3cc(Cl)ccc3C2=N1)c1ccc(OC(F)(F)F)cc1,inactive,–
CC(C)N1C(=O)c2ccccc2NS1(=O)=O,inactive,–
CCCC(=NOCC)C1=C(O)CC(CC(C)SCC)CC1=O (stereo not given),inactive,–
C=CCOC(=O)C(C)(C)OC(=O)c1cc(-n2c(=O)cc(C(F)(F)F)n(C)c2=O)ccc1Cl,inactive,–
CC(C)Oc1cccc(NC(=O)c2ccccc2C(F)(F)F)c1,inactive,–
CC(C)NC(=O)N1CC(=O)N(c2cc(Cl)cc(Cl)c2)C1=O,–,27.8 µM (active)
CC(C)(C)C(=O)C(Oc1ccc(Cl)cc1)n1cncn1 (stereo not given),inactive,–
CC1(C)CCC(=Cc2ccc(Cl)cc2)C1(O)Cn1cncn1 (stereo not given),inactive,–
COCC(=O)N(c1c(C)cccc1C)C(C)C(=O)OC (stereo not given),inactive,–
CCOc1nc(F)cc2nc(S(=O)(=O)Nc3c(Cl)cccc3Cl)nn12,inactive,–
COP(=O)(OC)O/C(C)=C/C(=O)N(C)C,inactive,–
CC(C)N1C(=O)N(c2ccccc2)CSC1=NC(C)(C)C,–,74.7 µM (active)

# Read-out: Glutathione S-transferase M3 (GSTM3), GSTM3 (gene 2947)
# Experiment: LTEA_HepaRG_GSTM3: Life Technologies and Expression Analysis (LTEA) Assay for Glutathione S-transferase M3 (GSTM3) using HepaRG (AID 2283501)
# Settings: mRNA level, 48 h; actives raise or lower the signal
# Method in brief: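 GSTM3 transcript levels came from Fluidigm TaqMan qRT-PCR normalized to three housekeeping genes, fitted in both directions against DMSO. HepaRG cultures received chemicals for 48 h in serum-free induction medium (0.5% DMSO), 8 half-log concentrations up to 100 uM, duplicate.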
SMILES,outcome,AC50
COCC(C)N(C(=O)CCl)c1c(C)csc1C (stereo not given),inactive,–
COC(=O)c1c(C(F)F)nc(C(F)(F)F)c(C2=NCCS2)c1CC(C)C,inactive,–
Cn1c(-c2ccccc2)cc(-c2ccccc2)[n+]1C,–,85.7 µM (active)
COC(=O)NS(=O)(=O)c1ccc(N)cc1,inactive,–
CC(C)Nc1nc(Cl)nc(NC(C)C)n1,inactive,–
COC(=O)NC(=S)Nc1ccccc1NC(=S)NC(=O)OC,inactive,–
Clc1cccc(C(Cl)(Cl)Cl)n1,inactive,–
COP(=S)(OC)Oc1ccc([N+](=O)[O-])c(C)c1,inactive,–
CCOP(=S)(OCC)Oc1nc(Cl)n(C(C)C)n1,inactive,–
COc1cc(Cl)c(OC)cc1Cl,inactive,–
CCCCC(O)(Cn1cncn1)c1ccc(Cl)cc1Cl (stereo not given),–,82.6 µM (active)
CNC(=O)N(C)c1nnc(C(C)(C)C)s1,inactive,–
O=C(Nc1ccccc1-c1ccc(Cl)cc1)c1cccnc1Cl,inactive,–
CCNC(=O)NC(=O)C(C#N)=NOC,inactive,–
CCN(CC)C(=O)C(C)Oc1cccc2ccccc12 (stereo not given),inactive,–
CC1(C)CON(Cc2ccccc2Cl)C1=O,inactive,–
CCOc1nc(C(Cl)(Cl)Cl)ns1,–,22.9 µM (active)
CN=C=S,inactive,–

SMILES,outcome,AC50
C=C(C)CN(CC)c1c([N+](=O)[O-])cc(C(F)(F)F)cc1[N+](=O)[O-],inactive,–
Nc1c(Cl)c(Cl)nc(C(=O)O)c1Cl,inactive,–
CC1(C)C(C=C(Cl)Cl)C1C(=O)OC(C#N)c1cccc(Oc2ccccc2)c1 (stereo not given),inactive,–
Cc1cnc(C2=NC(C)(C(C)C)C(=O)N2)c(C(=O)O)c1 (stereo not given),inactive,–
CSC(=O)c1c(C(F)F)nc(C(F)(F)F)c(C(=O)SC)c1CC(C)C,inactive,–
CCOc1cc(C(C)(C)C)ccc1C1COC(c2c(F)cccc2F)=N1 (stereo not given),inactive,–
COC(=O)N(C(=O)N1CO[C@@]2(C(=O)OC)Cc3cc(Cl)ccc3C2=N1)c1ccc(OC(F)(F)F)cc1,inactive,–
CC(C)N1C(=O)c2ccccc2NS1(=O)=O,inactive,–
CCCC(=NOCC)C1=C(O)CC(CC(C)SCC)CC1=O (stereo not given),inactive,–
C=CCOC(=O)C(C)(C)OC(=O)c1cc(-n2c(=O)cc(C(F)(F)F)n(C)c2=O)ccc1Cl,inactive,–
CC(C)Oc1cccc(NC(=O)c2ccccc2C(F)(F)F)c1,inactive,–
CC(C)NC(=O)N1CC(=O)N(c2cc(Cl)cc(Cl)c2)C1=O,inactive,–
CC(C)(C)C(=O)C(Oc1ccc(Cl)cc1)n1cncn1 (stereo not given),inactive,–
CC1(C)CCC(=Cc2ccc(Cl)cc2)C1(O)Cn1cncn1 (stereo not given),inactive,–
COCC(=O)N(c1c(C)cccc1C)C(C)C(=O)OC (stereo not given),inactive,–
CCOc1nc(F)cc2nc(S(=O)(=O)Nc3c(Cl)cccc3Cl)nn12,inactive,–
COP(=O)(OC)O/C(C)=C/C(=O)N(C)C,inactive,–
CC(C)N1C(=O)N(c2ccccc2)CSC1=NC(C)(C)C,inactive,–

# Read-out: Heat shock 70 kDa protein 1 (HSPA1A), gene 3303
# Experiment: LTEA_HepaRG_HSPA1A: Life Technologies and Expression Analysis (LTEA) Assay for Heat shock 70 kDa protein 1 (HSPA1A) using HepaRG (AID 2283502)
# Settings: mRNA level, 48 h; actives raise or lower the signal
# Method in brief: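 Differentiated human HepaRG cells in serum-free induction medium were exposed in duplicate for 48 h to eight concentrations (top 100 uM, half-log steps, 0.5% DMSO). HSPA1A mRNA was quantified by qRT-PCR, normalized to ACTB, GAPDH and POLR2A, and fitted bidirectionally against DMSO.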
SMILES,outcome,AC50
COCC(C)N(C(=O)CCl)c1c(C)csc1C (stereo not given),inactive,–
COC(=O)c1c(C(F)F)nc(C(F)(F)F)c(C2=NCCS2)c1CC(C)C,inactive,–
Cn1c(-c2ccccc2)cc(-c2ccccc2)[n+]1C,–,40.2 µM (active)
COC(=O)NS(=O)(=O)c1ccc(N)cc1,inactive,–
CC(C)Nc1nc(Cl)nc(NC(C)C)n1,inactive,–
COC(=O)NC(=S)Nc1ccccc1NC(=S)NC(=O)OC,inactive,–
Clc1cccc(C(Cl)(Cl)Cl)n1,inactive,–
COP(=S)(OC)Oc1ccc([N+](=O)[O-])c(C)c1,inactive,–
CCOP(=S)(OCC)Oc1nc(Cl)n(C(C)C)n1,inactive,–
COc1cc(Cl)c(OC)cc1Cl,inactive,–
CCCCC(O)(Cn1cncn1)c1ccc(Cl)cc1Cl (stereo not given),–,18.8 µM (active)
CNC(=O)N(C)c1nnc(C(C)(C)C)s1,inactive,–
O=C(Nc1ccccc1-c1ccc(Cl)cc1)c1cccnc1Cl,inactive,–
CCNC(=O)NC(=O)C(C#N)=NOC,inactive,–
CCN(CC)C(=O)C(C)Oc1cccc2ccccc12 (stereo not given),inactive,–
CC1(C)CON(Cc2ccccc2Cl)C1=O,inactive,–
CCOc1nc(C(Cl)(Cl)Cl)ns1,inactive,–
CN=C=S,inactive,–

SMILES,outcome,AC50
C=C(C)CN(CC)c1c([N+](=O)[O-])cc(C(F)(F)F)cc1[N+](=O)[O-],inactive,–
Nc1c(Cl)c(Cl)nc(C(=O)O)c1Cl,inactive,–
CC1(C)C(C=C(Cl)Cl)C1C(=O)OC(C#N)c1cccc(Oc2ccccc2)c1 (stereo not given),inactive,–
Cc1cnc(C2=NC(C)(C(C)C)C(=O)N2)c(C(=O)O)c1 (stereo not given),inactive,–
CSC(=O)c1c(C(F)F)nc(C(F)(F)F)c(C(=O)SC)c1CC(C)C,inactive,–
CCOc1cc(C(C)(C)C)ccc1C1COC(c2c(F)cccc2F)=N1 (stereo not given),inactive,–
COC(=O)N(C(=O)N1CO[C@@]2(C(=O)OC)Cc3cc(Cl)ccc3C2=N1)c1ccc(OC(F)(F)F)cc1,inactive,–
CC(C)N1C(=O)c2ccccc2NS1(=O)=O,inactive,–
CCCC(=NOCC)C1=C(O)CC(CC(C)SCC)CC1=O (stereo not given),inactive,–
C=CCOC(=O)C(C)(C)OC(=O)c1cc(-n2c(=O)cc(C(F)(F)F)n(C)c2=O)ccc1Cl,inactive,–
CC(C)Oc1cccc(NC(=O)c2ccccc2C(F)(F)F)c1,inactive,–
CC(C)NC(=O)N1CC(=O)N(c2cc(Cl)cc(Cl)c2)C1=O,inactive,–
CC(C)(C)C(=O)C(Oc1ccc(Cl)cc1)n1cncn1 (stereo not given),inactive,–
CC1(C)CCC(=Cc2ccc(Cl)cc2)C1(O)Cn1cncn1 (stereo not given),inactive,–
COCC(=O)N(c1c(C)cccc1C)C(C)C(=O)OC (stereo not given),inactive,–
CCOc1nc(F)cc2nc(S(=O)(=O)Nc3c(Cl)cccc3Cl)nn12,inactive,–
COP(=O)(OC)O/C(C)=C/C(=O)N(C)C,inactive,–
CC(C)N1C(=O)N(c2ccccc2)CSC1=NC(C)(C)C,inactive,–
